{"source": "PubChem BioAssay (NCATS)", "note": "Inconclusive results are not listed. Unmarked numbers belong to inactive results. Calls of active or inactive are those of the source. Calls come from the whole dose curve; as a rule, active = well fitted curve in the direction sought with a large enough effect; inconclusive = small, poorly fitted or top-dose-only effect, or another doubt; inactive = no such curve, though single readings can be large; an effect the other way counts as inactive or inconclusive."}
{"molecular_target": "Luciferin 4-monooxygenase (Photinus pyralis) (UniProt P08659)", "sequence (P08659 whole entry, looked up)": "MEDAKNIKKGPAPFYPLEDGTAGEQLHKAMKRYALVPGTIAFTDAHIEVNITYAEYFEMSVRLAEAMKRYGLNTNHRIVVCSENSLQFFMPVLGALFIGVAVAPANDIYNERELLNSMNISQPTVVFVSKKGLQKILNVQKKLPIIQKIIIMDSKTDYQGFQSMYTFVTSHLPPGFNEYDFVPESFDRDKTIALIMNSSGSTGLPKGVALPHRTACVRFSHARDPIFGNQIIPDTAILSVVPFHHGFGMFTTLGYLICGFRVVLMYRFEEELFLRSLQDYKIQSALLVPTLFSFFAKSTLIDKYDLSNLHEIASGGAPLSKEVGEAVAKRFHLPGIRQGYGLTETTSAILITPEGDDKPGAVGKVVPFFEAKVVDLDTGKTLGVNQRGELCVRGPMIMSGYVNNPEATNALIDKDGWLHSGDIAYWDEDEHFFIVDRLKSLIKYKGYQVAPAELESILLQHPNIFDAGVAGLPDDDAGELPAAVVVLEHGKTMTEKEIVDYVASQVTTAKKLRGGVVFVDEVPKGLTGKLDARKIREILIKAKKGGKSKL", "experiment": "Biochemical firefly luciferase enzyme assay for NPC (AID 624030);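 note: purified P. pyralis luciferase at 10 nM with luciferin and ATP substrate; 0% = DMSO and -100% = full luciferase inhibition by PTC124 control; nearly all actives have a fitted effect of over 70% in size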", "conditions": "purified P. pyralis luciferase, luminescence, 5 min; series mostly up to 24.9 µM; activity change, negative = inhibition: at the top concentration", "outline": "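Counter-screen for direct inhibition of the luciferase enzyme by approved-drug library compounds, run at 10 nM enzyme in 50 mM Tris acetate (final). Luminescence was read within 5 min of enzyme-buffer addition and normalized to PTC124 versus DMSO (0%).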"}
{"smiles": "CC(=O)[C@]1(O)CCC2C3C=C(Cl)C4=CC(=O)C5CC5[C@@]4(C)C3CC[C@]21C", "note": "(some centres undefined)", "activity change, negative = inhibition": "1.13% [at 58.6 µM]"}
{"smiles": "CO[C@]12C(COC(N)=O)C3=C(C(=O)C(C)=C(N)C3=O)N1CC1NC12", "note": "(some centres undefined)", "activity change, negative = inhibition": "-3.08% [at 58.6 µM]"}
{"smiles": "COC1OC(CO)C(OC2OC(C(=O)O)C(OC3OC(COS(=O)(=O)O)C(OC4OC(C(=O)O)C(OC5OC(CO)C(OC6OC(C(=O)O)C(OC7OC(COS(=O)(=O)O)C(OC8OC(C(=O)O)=C[C@H](O)C8OS(=O)(=O)O)C(O)C7NC(C)=O)[C@@H](O)C6O)C(O)C5NC(C)=O)[C@@H](O)C4O)C(O)C3NC(C)=O)[C@@H](O)C2O)C(O)C1NC(C)=O", "note": "(some centres undefined)", "activity change, negative = inhibition": "-4.83% [at 58.6 µM]"}
{"smiles": "C[C@@]12C=CC(=O)C=C1CCC1C3CC(O)[C@@](O)(C(=O)CO)[C@]3(C)CC(O)[C@]12F", "note": "(some centres undefined)", "activity change, negative = inhibition": "22.5% [at 58.6 µM]"}
{"smiles": "CCC1OC(=O)C(C)[C@@H](O[C@H]2C[C@@](C)(OC)C(O)C(C)O2)C(C)[C@@H](O[C@@H]2OC(C)CC(N(C)C)C2O)[C@@](C)(O)CC(C)C(=O)[C@@H](C)C(O)[C@]1(C)O", "note": "(some centres undefined)", "activity change, negative = inhibition": "4.36% [at 58.6 µM]"}
{"smiles": "CC1C2CCC3C4CC=C5CC(N(C)C)CC[C@@]5(C)C4CC[C@@]32CN1C", "note": "(some centres undefined)", "activity change, negative = inhibition": "7.71% [at 58.6 µM]"}
{"smiles": "COC1CC(O[C@H]2/C(C)=C/CC3CC(C[C@]4(CCC(C)C(C5CCCCC5)O4)O3)OC(=O)[C@H]3C=C(C)/C(=N/O)C4OC/C(=C\\C=C\\[C@@H]2C)[C@@]43O)OC(C)C1O", "note": "(some centres undefined)", "activity change, negative = inhibition": "-3.89% [at 58.6 µM]"}
{"smiles": "C#C[C@]1(O)CCC2C3CCC4=CC(=O)CCC4C3CC[C@@]21C", "note": "(some centres undefined)", "activity change, negative = inhibition": "15.5% [at 58.6 µM]"}
{"smiles": "CCC(C)C(=O)OC1CC(O)C=C2C=CC(C)C(CCC(O)CC(O)CC(=O)O)C21", "note": "(centres undefined)", "activity change, negative = inhibition": "2.27% [at 58.6 µM]"}
{"smiles": "OCC1OC(n2cnc3c(=S)nc[nH]c32)C(O)C1O", "note": "(centres undefined)", "activity change, negative = inhibition": "-4.52% [at 58.6 µM]"}
{"tested_on": "not listed separately", "experiment": "S16 Schwann cell viability assay (CellTiter-Glo assay) (AID 624031);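 note: cellular ATP luminescence as a viability measure; plate controls were DMSO-treated cells for no effect and cell-free wells for full effect; nearly all actives have a fitted effect of over 70% in size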", "conditions": "S16 rat Schwann cells viability, 24 h; series mostly up to 25.7 µM; activity change, negative = cytotoxicity: at the top concentration", "outline": "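Untransfected S16 rat Schwann cells; compound 24 h, 37 °C/5% CO2; CellTiter-Glo ATP luminescence. % activity vs no-cell wells and DMSO controls (0%); concentration-effect curves classed by r2, response magnitude, activity.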"}
{"smiles": "CC1(C)S[C@H]2C(NC(=O)[C@@H](N)c3ccc(O)cc3)C(=O)N2[C@@H]1C(=O)O", "note": "(some centres undefined)", "activity change, negative = cytotoxicity": "3.58% [at 57.5 µM]"}
{"smiles": "CN(C)CCc1c[nH]c2ccc(CC3COC(=O)N3)cc12", "note": "(centres undefined)", "activity change, negative = cytotoxicity": "2.76% [at 57.5 µM]"}
{"smiles": "C[C@@]12CCC(=O)C=C1C=CC1C2CC[C@]2(C)C1CC[C@@]21CCC(=O)O1", "note": "(some centres undefined)", "activity change, negative = cytotoxicity": "-18.6% [at 57.5 µM]"}
{"smiles": "CC(C)Oc1ccc2c(=O)cc(-c3ccccc3)oc2c1", "activity change, negative = cytotoxicity": "-15.1% [at 57.5 µM]"}
{"smiles": "N[C@@H]1C(O)OC(CO)C(O)C1O", "note": "(some centres undefined)", "activity change, negative = cytotoxicity": "-0.0384% [at 57.5 µM]"}
{"smiles": "CC(=O)OCC(=O)[C@@]12OC3(CCCC3)OC1CC1C3CCC4=CC(=O)C=C[C@@]4(C)[C@]3(F)C(O)C[C@]12C", "note": "(some centres undefined)", "activity change, negative = cytotoxicity": "13.2% [at 57.5 µM]"}
{"smiles": "CCC1OC(=O)CC(O)C(C)[C@@H](O[C@@H]2OC(C)[C@H](O[C@@H]3C[C@@](C)(O)C(O)C(C)O3)C(N(C)C)C2O)[C@H](CC=O)CC(C)C(=O)/C=C/C(C)=C/[C@@H]1COC1OC(C)C(O)C(OC)[C@@H]1OC", "note": "(some centres undefined)", "activity change, negative = cytotoxicity": "3.1% [at 57.5 µM]"}
{"smiles": "C=Cc1c(C)/c2[n-]/c1=C\\c1[n-]c(c(CC)c1C)/C=c1\\[n-]c3c(c1C)C(=O)C(C(=O)[O-])C=3c1[n-]c(c(C)c1CCC(=O)[O-])\\C=2.[Cu].[Na+].[Na+]", "note": "(centres undefined)", "activity change, negative = cytotoxicity": "-24% [at 57.5 µM]"}
{"smiles": "CCC(=O)O[C@@]1(C(=O)CCl)C(C)CC2C3CCC4=CC(=O)C=C[C@@]4(C)[C@]3(F)C(O)C[C@]21C", "note": "(some centres undefined)", "activity change, negative = cytotoxicity": "-1.02% [at 57.5 µM]"}
{"smiles": "CC(=O)[C@]1(O)CCC2C3C=C(Cl)C4=CC(=O)C5CC5[C@@]4(C)C3CC[C@]21C", "note": "(some centres undefined)", "activity change, negative = cytotoxicity": "0% [at 57.5 µM]"}
{"smiles": "COC1OC(CO)C(OC2OC(C(=O)O)C(OC3OC(COS(=O)(=O)O)C(OC4OC(C(=O)O)C(OC5OC(CO)C(OC6OC(C(=O)O)C(OC7OC(COS(=O)(=O)O)C(OC8OC(C(=O)O)=C[C@H](O)C8OS(=O)(=O)O)C(O)C7NC(C)=O)[C@@H](O)C6O)C(O)C5NC(C)=O)[C@@H](O)C4O)C(O)C3NC(C)=O)[C@@H](O)C2O)C(O)C1NC(C)=O", "note": "(some centres undefined)", "activity change, negative = cytotoxicity": "19.6% [at 57.5 µM]"}
{"smiles": "C[C@@]12C=CC(=O)C=C1CCC1C3CC(O)[C@@](O)(C(=O)CO)[C@]3(C)CC(O)[C@]12F", "note": "(some centres undefined)", "activity change, negative = cytotoxicity": "9.45% [at 57.5 µM]"}
{"smiles": "CCC1OC(=O)C(C)[C@@H](O[C@H]2C[C@@](C)(OC)C(O)C(C)O2)C(C)[C@@H](O[C@@H]2OC(C)CC(N(C)C)C2O)[C@@](C)(O)CC(C)C(=O)[C@@H](C)C(O)[C@]1(C)O", "note": "(some centres undefined)", "activity change, negative = cytotoxicity": "5.4% [at 57.5 µM]"}
{"smiles": "CC1C2CCC3C4CC=C5CC(N(C)C)CC[C@@]5(C)C4CC[C@@]32CN1C", "note": "(some centres undefined)", "activity change, negative = cytotoxicity": "-1.62% [at 57.5 µM]"}
{"smiles": "COC1CC(O[C@H]2/C(C)=C/CC3CC(C[C@]4(CCC(C)C(C5CCCCC5)O4)O3)OC(=O)[C@H]3C=C(C)/C(=N/O)C4OC/C(=C\\C=C\\[C@@H]2C)[C@@]43O)OC(C)C1O", "note": "(some centres undefined)", "activity change, negative = cytotoxicity": "-0.659% [at 57.5 µM]"}
{"smiles": "CCC(C)C(=O)OC1CC(O)C=C2C=CC(C)C(CCC(O)CC(O)CC(=O)O)C21", "note": "(centres undefined)", "activity change, negative = cytotoxicity": "11% [at 57.5 µM]"}
{"smiles": "OCC1OC(n2cnc3c(=S)nc[nH]c32)C(O)C1O", "note": "(centres undefined)", "activity change, negative = cytotoxicity": "0.449% [at 57.5 µM]"}
{"tested_on": "not listed separately", "experiment": "S16 Schwann cell PMP22 intronic element firefly luciferase assay (AID 624032); note: nearly all actives have a fitted effect of over 30% in size; note: potency is the fitted concentration of half-maximal effect;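 for activity change, negative = inhibition: plate controls were DMSO for no effect and PTC124 positive control mean for full effect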", "conditions": "S16 rat Schwann cells, PMP22 element FLuc, 24 h; series mostly up to 25.7 µM; activity change, negative = inhibition: at the top concentration", "outline": "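Rat S16 Schwann cells stably carrying a PMP22 intronic element-driven Fluc reporter were seeded overnight, then exposed to compounds for 24 h at 37 °C. Luminescence was normalized to PTC124 (positive control) and DMSO (0% activity).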"}
{"smiles": "CC1(C)S[C@H]2C(NC(=O)[C@@H](N)c3ccc(O)cc3)C(=O)N2[C@@H]1C(=O)O", "note": "(some centres undefined)", "activity change, negative = inhibition": "14% [at 57.5 µM]"}
{"smiles": "CN(C)CCc1c[nH]c2ccc(CC3COC(=O)N3)cc12", "note": "(centres undefined)", "activity change, negative = inhibition": "8.57% [at 57.5 µM]"}
{"smiles": "NC(CCC(=O)N[C@@H](CS)C(=O)NCC(=O)O)C(=O)O", "note": "(some centres undefined)", "activity change, negative = inhibition": "-12.1% [at 57.5 µM]"}
{"smiles": "CC(C)Oc1ccc2c(=O)cc(-c3ccccc3)oc2c1", "activity change, negative = inhibition": "35.6% [at 57.5 µM]"}
{"smiles": "N[C@@H]1C(O)OC(CO)C(O)C1O", "note": "(some centres undefined)", "activity change, negative = inhibition": "-11.1% [at 57.5 µM]"}
{"smiles": "CC(=O)OCC(=O)[C@@]12OC3(CCCC3)OC1CC1C3CCC4=CC(=O)C=C[C@@]4(C)[C@]3(F)C(O)C[C@]12C", "note": "(some centres undefined)", "activity change, negative = inhibition": "-12.9% [at 57.5 µM]"}
{"smiles": "CCC1OC(=O)CC(O)C(C)[C@@H](O[C@@H]2OC(C)[C@H](O[C@@H]3C[C@@](C)(O)C(O)C(C)O3)C(N(C)C)C2O)[C@H](CC=O)CC(C)C(=O)/C=C/C(C)=C/[C@@H]1COC1OC(C)C(O)C(OC)[C@@H]1OC", "note": "(some centres undefined)", "activity change, negative = inhibition": "-5.4% [at 57.5 µM]"}
{"smiles": "C=Cc1c(C)/c2[n-]/c1=C\\c1[n-]c(c(CC)c1C)/C=c1\\[n-]c3c(c1C)C(=O)C(C(=O)[O-])C=3c1[n-]c(c(C)c1CCC(=O)[O-])\\C=2.[Cu].[Na+].[Na+]", "note": "(centres undefined)", "activity change, negative = inhibition": "-15.1% [at 57.5 µM]"}
{"smiles": "CCC(=O)O[C@@]1(C(=O)CCl)C(C)CC2C3CCC4=CC(=O)C=C[C@@]4(C)[C@]3(F)C(O)C[C@]21C", "note": "(some centres undefined)", "activity change, negative = inhibition": "31.7% [at 57.5 µM]"}
{"smiles": "CC(=O)[C@]1(O)CCC2C3C=C(Cl)C4=CC(=O)C5CC5[C@@]4(C)C3CC[C@]21C", "note": "(some centres undefined)", "activity change, negative = inhibition": "7.65% [at 57.5 µM]"}
{"smiles": "COC1OC(CO)C(OC2OC(C(=O)O)C(OC3OC(COS(=O)(=O)O)C(OC4OC(C(=O)O)C(OC5OC(CO)C(OC6OC(C(=O)O)C(OC7OC(COS(=O)(=O)O)C(OC8OC(C(=O)O)=C[C@H](O)C8OS(=O)(=O)O)C(O)C7NC(C)=O)[C@@H](O)C6O)C(O)C5NC(C)=O)[C@@H](O)C4O)C(O)C3NC(C)=O)[C@@H](O)C2O)C(O)C1NC(C)=O", "note": "(some centres undefined)", "activity change, negative = inhibition": "-8.51% [at 57.5 µM]"}
{"smiles": "C[C@@]12C=CC(=O)C=C1CCC1C3CC(O)[C@@](O)(C(=O)CO)[C@]3(C)CC(O)[C@]12F", "note": "(some centres undefined)", "activity change, negative = inhibition": "9.67% [at 57.5 µM]"}
{"smiles": "CCC1OC(=O)C(C)[C@@H](O[C@H]2C[C@@](C)(OC)C(O)C(C)O2)C(C)[C@@H](O[C@@H]2OC(C)CC(N(C)C)C2O)[C@@](C)(O)CC(C)C(=O)[C@@H](C)C(O)[C@]1(C)O", "note": "(some centres undefined)", "activity change, negative = inhibition": "2.82% [at 57.5 µM]"}
{"smiles": "CC1C2CCC3C4CC=C5CC(N(C)C)CC[C@@]5(C)C4CC[C@@]32CN1C", "note": "(some centres undefined)", "activity change, negative = inhibition": "-16.3% [at 57.5 µM]"}
{"smiles": "COC1CC(O[C@H]2/C(C)=C/CC3CC(C[C@]4(CCC(C)C(C5CCCCC5)O4)O3)OC(=O)[C@H]3C=C(C)/C(=N/O)C4OC/C(=C\\C=C\\[C@@H]2C)[C@@]43O)OC(C)C1O", "note": "(some centres undefined)", "activity change, negative = inhibition": "13.7% [at 57.5 µM]"}
{"smiles": "CCC(C)C(=O)OC1CC(O)C=C2C=CC(C)C(CCC(O)CC(O)CC(=O)O)C21", "note": "(centres undefined)", "activity change, negative = inhibition": "3.34% [at 57.5 µM]"}
{"smiles": "OCC1OC(n2cnc3c(=S)nc[nH]c32)C(O)C1O", "note": "(centres undefined)", "Potency": "2870 nM (active)"}
